The record followed here is PubChem BioAssay AID2685 (National Center for Advancing Translational Sciences (NCATS), 2010).

Each structure is given as a SMILES string. In all, about 320,000 compounds went through this assay and about 2,100 (0.66%) were called active. Inconclusive results (about 53%) are left out. Calls come from the whole dose curve; as a rule, active = well fitted inhibition curve with a large enough effect in the signal ratio, with a control signal flat (not every such curve was filed as active); inconclusive = small, poorly fitted or top-dose-only effect, or effect the other way, or a change in a side signal; inactive = flat fitted curve, though single readings scatter; the % refers to the signal ratio. The list comes from a sample in which actives are over-represented; it also holds similar structures and randomly drawn compounds.
Potency is the fitted concentration of half-maximal effect.

This assay is described as follows: qHTS Assay for Lipid Storage Modulators in Drosophila S3 Cells.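 For cell number change: cells counted by Cell Tracker Red CMTPX staining in the red channel.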 For lipid storage change, negative = inhibition: % is set by controls: 0 for no effect and ±100 for the full control effect. The settings on record: BODIPY lipid droplet fluorescence, 18-24 h, cells fed with added oleic acid; cell number change: measured here: cell count max response; series mostly up to 46.1 µM; lipid storage change, negative = inhibition: at the top concentration. The text has this:
NIH Molecular Libraries Probe Production Centers Network [MLPCN] NIH Chemical Genomics Center [NCGC] MLPCN Grant: 1 R03 MH085686-01 Assay Submitter (PI): Beller, Mathias; Max-Planck-Institut fur Biophysikalische Chemie NCGC Assay Overview: Storing lipids as a reservoir for energy or the anabolism of elementary metabolites is a common feature of probably all cells and is conserved from bacteria to humans. The universal cellular lipid storage organelle is the so-called lipid storage droplet (LD). Although ubiquitous, LDs share a simple structure composed of a hydrophobic core that harbors the storage lipids, which is shielded by a droplet-specific phospholipid monolayer to which proteins are attached. The current model of LD biogenesis involves an incorporation of the lipid core into the membrane leaflets of the endoplasmic reticulum (ER) followed by a subsequent budding-like maturation of a LD, which ultimately pinches off. Once released, LD volume can increase by localized lipogenesis or fusion of existing droplet. Storage lipids are re-mobilized enzymatically by lipase activity. Lipase regulation in the adipocyte is heavily studied and involves multiple components including catecholamine signaling, the LD-associated proteins Perilipin and comparative gene identification (CGI-58) and at least two lipases named hormone sensitive lipase (HSL) and adipocyte triglyceride lipase (ATGL). LD regulation outside of the adipocyte is poorly understood and only few components are known. However, there is an urgent need to learn more about ectopic fat depots as mislocalized storage of lipids, for example in the liver or muscle, is an eminent health problem associated with insulin resistance or the metabolic syndrome. We developed a laser-scanning cytometer assay to enable 1,536-well screening and combined the results of the small molecules screen with an RNAi database based on lipid storage.
Triacsin C (Sigma-Aldrich T-4540), an inhibitor of long-chain fatty acyl CoA synthetase that blocks synthesis of triglycerides, was used as a positive control for lipid under-storage. A total of 23 nL of compound solution of different concentrations were transferred to the assay plates using a Kalypsys pin tool equipped with a 1,536-pin array containing 10-nL slotted pins (FP1S10, 0.457-mm diameter, 50.8 mm long; V&P Scientific). One microliter of oleic acid (400 uM) was added, and the plate was lidded with stainless steel rubber gasket lined lids containing pinholes. […] Fluorescence was detected by excitation of the fluorophores with a 488-nm laser on an Acumen Explorer (TTP Lab Tech). The total intensity in channel 2 (500-530 nm) reflected lipid droplet accumulation. Cells were detected using channel 3 (575-640 nm) with 5-um width and 100-um depth filters. The ratio of the number of objects in PMT channel 2 over the number of objects in PMT channel 3 was also calculated. Percent activity was computed relative to an internal control (100% inhibited lipid droplet deposition due to the presence of 20 uM Triacsin C), which was added to 32 wells/plate.
Background: In qHTS, concentration-response curves come from the screen itself.
In the case of `COc1ccc(CCNC(=O)Cn2cccc2C(=O)c2ccccc2)cc1OC`, the Potency is 25.9 µM (active) and the cell number change worked out at -21.4%.

In the case of `Cc1cccc(N2CCN(C(=O)C(Cc3ccccc3)NC(N)=O)CC2)c1C` (stereo not given), the “lipid storage change, negative = inhibition” value is 5.13% (inactive) and the cell number change stood at -3.7%.

For the compound `CCN(CC)C(=O)CSc1nc(C)cc(-c2cccs2)c1C#N`, the “lipid storage change, negative = inhibition” value was -8.02% (inactive) and the cell number change was -17.5%.

In the case of `O=C(CC1Sc2ccccc2NC1=O)Nc1cccc(-c2nnc3n2CCCCC3)c1` (stereo not given), the “lipid storage change, negative = inhibition” value is 1.89% (inactive) and the cell number change was determined as 4.38%.

Turning to `O=C(CC12CC3CC(CC(C3)C1)C2)Nc1c(F)cccc1F`, the “lipid storage change, negative = inhibition” value was -2.56% (inactive) and the cell number change came to -17.2%.

With `Nc1ncc(-c2ccc([N+](=O)[O-])cc2)cn1`, the “lipid storage change, negative = inhibition” value is 10.8% (inactive) and the cell number change was 12.5%.

With `CCc1ccc(-c2cc(C)no2)cc1S(=O)(=O)N1CCOc2ccccc21`, the Potency was 16.4 µM (active) and the cell number change is -0.472%.

Consider `Cc1ccc(C(=O)NCCn2cc(SCC(=O)Nc3cc(C)on3)c3ccccc32)cc1`, for which the “lipid storage change, negative = inhibition” value is -4.46% (inactive).

On to `COc1ccc(-c2csc(NC(=O)CN3C(=O)NC4(CCCC4)C3=O)n2)c(OC)c1`, for which the Potency is 6.51 µM (active).

On to `O=C(Nc1nc2ccc(F)cc2s1)c1ccc(N2CCCC2=O)cc1`, for which the “lipid storage change, negative = inhibition” value is -0.195% (inactive) and the cell number change is -14.4%.

For the compound `Cc1ccc(NS(=O)(=O)c2cccc(C(=O)NCC(c3ccco3)N3CCCC3)c2)cc1` (stereo not given), the “lipid storage change, negative = inhibition” value is 9.46% (inactive) and the cell number change came to -2.68%.

`CCOC(=O)c1[nH]c2ccccc2c1NC(=O)c1nonc1C`: the Potency is 2.06 µM (active) and the cell number change is 103%.

For `CCOC(=O)Nc1cc2c(C)cc(=O)oc2cc1C`, the “lipid storage change, negative = inhibition” value was 38.2% (inactive) and the cell number change came out at 12.9%.

As for `O=C(CNc1ccc(F)cc1)N/N=C/c1c(O)ccc2ccccc12`, the “lipid storage change, negative = inhibition” value was -10.8% (inactive) and the cell number change was -11.6%.

Consider `CCOc1ccc(NC(=O)CN2C(=O)C3CCCN3C2=O)cc1` (stereo not given), for which the call was inactive.

In the case of `Cc1cc(/C=C2\SC(=S)N(Cc3ccco3)C2=O)c(C)n1-c1cccnc1`, the Potency was 23.1 µM (active).

Turning to `O=C(NC1CCCC1)C(c1c(F)cccc1Cl)N(C(=O)c1csnn1)C1CC1` (stereo not given), the Potency was 16.4 µM (active) and the cell number change was -12.9%.

For the compound `CCCc1ccc(OCCNC(=O)C2CCCCC2)cc1`, the “lipid storage change, negative = inhibition” value was 10.9% (inactive) and the cell number change was -6.51%.

For the compound `CCOC(=O)c1oc2ccccc2c1COC(=O)CNC(=O)c1ccccc1`, the “lipid storage change, negative = inhibition” value was -1.38% (inactive) and the cell number change is -8.09%.

Regarding `CCC(C(=O)NCc1ccc(F)cc1)N(Cc1ccco1)C(=O)c1snc(C(N)=O)c1N` (stereo not given), the “lipid storage change, negative = inhibition” value is 24.7% (inactive) and the cell number change was found to be -6.14%.

As for `COc1cccc(-c2cc(C(=O)NCC3CCCO3)c3cc(Br)cc(C)c3n2)c1` (stereo not given), the “lipid storage change, negative = inhibition” value is -22.3% (inactive) and the cell number change is -7.43%.

As for `CSc1nnc(-c2ccccc2)c(-c2ccccc2)n1`, the “lipid storage change, negative = inhibition” value is 11.7% (inactive) and the cell number change is -3.83%.

For `CC1(C)Cc2c(c(-c3ccccc3)nc3sc4c(=O)[nH]c(=S)[nH]c4c23)CO1`, the compound was classed as inactive.

Take `COc1cccc(NS(=O)(=O)c2ccc(-n3cccn3)cc2)c1`: the Potency was 0.0517 µM (active) and the cell number change is -7.08%.

Regarding `CC1(C)C2CCC(C2)C1(C)NC(=O)CNC1CCCCC1` (stereo not given), the outcome was inactive.

Turning to `CCc1c(C)sc(NC(=O)c2cccs2)c1C#N`, the “lipid storage change, negative = inhibition” value was -1.11% (inactive) and the cell number change worked out at -15.6%.

Turning to `CCN(CC)c1ccc(/C=N/Nc2ccccc2)c(O)c1`, the “lipid storage change, negative = inhibition” value was 6.59% (inactive) and the cell number change is -10.7%.

With `COc1ccc(OC)c(NC(=O)c2cc3n(n2)C(C(F)(F)F)CC(c2ccc4c(c2)OCO4)N3)c1` (stereo not given), the “lipid storage change, negative = inhibition” value is -0.757% (inactive) and the cell number change was 16.6%.

In the case of `CC12CCC(=O)N1C(C(=O)OCC(=O)Nc1cccc(S(=O)(=O)N3CCCCCC3)c1)CS2` (stereo not given), the compound was called inactive.

Turning to `Cc1ccc(-c2nnn(CC(=O)O)n2)cc1`, the compound was classed as inactive.

On to `Cc1c(C)n(Cc2ccccc2)c2ncnc(NCCCO)c12`, for which the “lipid storage change, negative = inhibition” value is -4.82% (inactive) and the cell number change is 13.8%.

Regarding `C[C@@H]1C=CC(=O)O[C@@H]1c1ccc(C(F)(F)F)cc1`, the “lipid storage change, negative = inhibition” value is 16.1% (inactive) and the cell number change was 9.88%.

Turning to `COc1cc(NC(=O)c2ccc([N+](=O)[O-])cc2)c(OC)cc1NC(=O)CC(C)C`, the “lipid storage change, negative = inhibition” value is -0.885% (inactive) and the cell number change was found to be 14.3%.

Consider `COc1ccccc1NNC(=O)c1cc(C(C)(C)C)nn1Cc1ccccc1`, for which the “lipid storage change, negative = inhibition” value was 3.58% (inactive) and the cell number change is 13.3%.

On to `CCOc1ccccc1C(=O)NN1C(=O)C2CCCCC2C1=O` (stereo not given), for which the outcome was inactive and the cell number change came out at 2.53%.

Turning to `COc1ccc(CC(=O)N(C)Cc2ccc(Cl)cc2)cc1S(=O)(=O)N1CCOCC1`, the call was inactive.

With `CC(C)NC(=O)C(OC(=O)c1ccccc1)C(OC(=O)c1ccccc1)C(=O)O` (stereo not given), the “lipid storage change, negative = inhibition” value is 7.13% (inactive) and the cell number change is 7.86%.

Turning to `CC(Oc1ccc2c(-c3ccccc3)cc(=O)oc2c1)C(=O)NCC1CCC(C(=O)O)CC1` (stereo not given), the “lipid storage change, negative = inhibition” value is -7.92% (inactive).

In the case of `c1ccc(-n2nnnc2CN2CCOCC2)cc1`, the “lipid storage change, negative = inhibition” value is -2.17% (inactive) and the cell number change is -7%.

As to `CC1CCCCN1C(=O)CSc1nnc2c(n1)[nH]c1ccc(F)cc12` (stereo not given), the outcome was inactive and the cell number change was 8.7%.

In the case of `COc1ccc(NC(=O)CN(c2ccc([N+](=O)[O-])cc2)S(=O)(=O)c2ccccc2)c(OC)c1`, the “lipid storage change, negative = inhibition” value was 5.04% (inactive) and the cell number change was -1.88%.

For the compound `COc1cccc(-c2cccc(NC(=O)C3CCN(CC4CCOC4)CC3)c2)c1` (stereo not given), the Potency is 16.4 µM (active) and the cell number change amounted to -23.3%.

As for `C=CCOc1ccccc1CN(CCc1ccccc1)C(=O)c1cccc(S(C)(=O)=O)c1`, the Potency was 4.11 µM (active) and the cell number change is 1.8%.

In the case of `COc1ccc(OC)c(NS(=O)(=O)c2ccc(Cl)nc2)c1`, the “lipid storage change, negative = inhibition” value was -10.3% (inactive) and the cell number change was 7.58%.

Take `COc1ccccc1/C=N/OC(=O)c1ccc(F)cc1`: the “lipid storage change, negative = inhibition” value was -0.325% (inactive) and the cell number change stood at 3.91%.

Turning to `O=C(N/C(=C/c1cccnc1)C(=O)N1CCOCC1)c1ccco1`, the “lipid storage change, negative = inhibition” value was -0.339% (inactive) and the cell number change came out at 0.681%.

In the case of `O=C(CSc1ccccc1)Nc1cccc(S(=O)(=O)N2CCOCC2)c1`, the “lipid storage change, negative = inhibition” value is -7.81% (inactive) and the cell number change came to -14.2%.

With `O=C(/C=C/N1CCN(Cc2ccccc2)CC1)C(F)(F)F`, the cell number change was determined as 4.65% and the lipid storage change, negative = inhibition was -0.119% [at 9.22 µM] (inactive).

Turning to `CC(C)C(C(=O)Nc1ccc2c(c1)OCO2)N1C(=O)c2ccccc2C1=O` (stereo not given), the call was inactive and the cell number change was determined as -19.4%.

In the case of `Cc1csc(NC(=O)c2ccc(S(=O)(=O)N3CCCC3)cc2)n1`, the “lipid storage change, negative = inhibition” value is 3.45% (inactive) and the cell number change was found to be 5.75%.
